Hits are enriched below; roughly 2.3% of the tested compounds scored in any of these assays.
GLD-1 RNA inh – GLD-1-TGE RNA interaction inhibition (C. elegans); inhibition, % at 5.96 µM; purified GLD-1 + fluorescein TGE RNA, fluorescence polarization; 0.44% of 320,000 active;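 active = percent inhibition above a per-plate cutoff, the plate mean of test compounds plus 3 SD, cut at about 30% in these data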;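 also: 0% = DMSO wells with GLD-1 and probe and 100% = wells lacking GLD-1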
Target sequence (Q17339 whole entry, looked up): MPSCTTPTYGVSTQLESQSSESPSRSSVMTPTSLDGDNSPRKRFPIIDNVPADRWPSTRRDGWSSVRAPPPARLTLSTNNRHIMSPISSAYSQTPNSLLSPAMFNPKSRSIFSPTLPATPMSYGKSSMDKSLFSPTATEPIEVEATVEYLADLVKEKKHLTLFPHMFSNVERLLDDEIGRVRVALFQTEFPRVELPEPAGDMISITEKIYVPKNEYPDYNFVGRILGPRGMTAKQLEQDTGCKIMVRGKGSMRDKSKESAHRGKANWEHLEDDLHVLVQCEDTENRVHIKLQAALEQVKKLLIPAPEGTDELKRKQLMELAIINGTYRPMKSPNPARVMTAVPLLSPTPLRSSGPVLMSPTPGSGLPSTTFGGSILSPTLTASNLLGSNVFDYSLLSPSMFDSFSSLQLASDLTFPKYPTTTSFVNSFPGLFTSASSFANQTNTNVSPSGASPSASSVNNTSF
Mcl1 Noxa PPI – disrupts binding of human Mcl-1 to Noxa peptide | Q07820 | TR-FRET Mcl-1/Noxa peptide binding, 2 h | inhibition, % at 21.7 µM | 1.5% of 220,000 active;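 active = compounds that cut the protein-peptide binding signal by more than 50% relative to plate controls in a single-dose test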;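 also: His-tagged Mcl-1 with rhodamine Noxa BH3 peptide and terbium anti-His antibody; 0% = Mcl-1 plus Noxa peptide wells and 100% = peptide-only wells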
Mcl-1 Bim block – inhibitors of Bim-Mcl-1 interaction, human. Bead-based flow cytometry, Bim peptide-Mcl-1 binding. inhibition, % at 10 µM. 0.1% of 190,000 active; in the data active = inhibition above about 40%;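 also: 0% = no compound tracer wells and 100% = peptide blocker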
BCLXL inh – Bcl-xL (human) inhibition; Q07817; GST-Bcl-xL / FITC-Bim BH3 peptide fluorescence polarization; inhibition, % at 10.9 µM; 0.7% of 320,000 active;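 active = inhibition above the mean of all tested compounds plus 3 SD, cutoff set per campaign, cut at about 30% in these data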;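 also: 0% = DMSO wells and 100% = unlabeled Bim-BH3 peptide competitor; inhibitors lower millipolarization by displacing the labeled peptide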
Mcl1-Bid inh – Mcl-1/Bid interaction inhibition. Q07820. TR-FRET Mcl-1/Bid-Dy647 peptide binding, 1536-well. inhibition, % at 21.7 µM. 0.97% of 220,000 active;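 active = compounds that cut the binding signal by more than half at the single screening dose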;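 also: His-tagged Mcl-1 with europium anti-His antibody binding Bid BH3 peptide; 0% = Mcl-1 plus peptide wells and 100% = peptide-only wells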
MCL1-BIM inh – disrupts human MCL1 binding to BIM-BH3 peptide; Q07820; GST-MCL1 / FITC-Bim-BH3 fluorescence polarization; inhibition, % at 10.9 µM; 0.68% of 320,000 active;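 active = inhibition above the mean inhibition of all tested compounds plus 3 SD, set per campaign, cut at about 40% in these data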;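 also: 0% = DMSO wells and 100% = unlabeled Bim-BH3 peptide control; higher means more loss of mP so more displacement of Bim peptide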
BCLXL inh confirm – Bcl-xL (human) inhibition, MCL1 counter-screen confirmation; 54% of 1,700 active; AID 2166; shares compounds with MCL1-BIM inh; GST-Bcl-xL / FITC-Bim BH3 peptide FP binding; inhibition, % at 10.9 µM;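 active = inhibition above a cutoff equal to the mean inhibition of all tested compounds plus 3 SD, cut at about 30% in these data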;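 also: 0% = DMSO wells and 100% = unlabeled Bim BH3 control peptide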
MCL1 inh confirm – MCL1-BIM-BH3 interaction inhibition, confirmation; shares compounds with MCL1-BIM inh; GST-MCL1 / FITC-Bim-BH3 fluorescence polarization; inhibition, % at 10.9 µM; 61% of 1,700 active; AID 2168;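 active = inhibition above the average of all tested compounds plus 3 SD, cut at about 40% in these data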;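 also: 0% = DMSO wells and 100% = unlabeled Bim-BH3 control peptide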
Numbers without * were called inactive; . = not tested or not shown; + = active, no number.

SMILES	GLD-1 RNA inh	Mcl1 Noxa PPI	Mcl-1 Bim block	BCLXL inh	Mcl1-Bid inh	MCL1-BIM inh	BCLXL inh confirm	MCL1 inh confirm
CCOC(=O)C1=C(O)/C(=C/c2cn(CC(=O)NCC3CCCO3)c3ccccc23)SC1=Nc1ccc(C)cc1 (configuration not stated)	-28	.	.	81*	.	77*	109*	109*
Cc1oc(/N=C/c2ccccc2O)c(C#N)c1C	18	.	-3	13	-20	9	.	.
N=C1/C(=C\c2coc3ccccc3c2=O)C(=O)N=C2SC=CN12	51*	6	.	55*	-79	60*	61*	70*
CC[C@@]1(O)C(=O)OCc2c1cc1n(c2=O)Cc2cc3c(CN(C)C)c(O)ccc3nc2-1	+	.	.	+	.	+	+	+
Cc1nn(C)cc1S(=O)(=O)Nc1ncccn1	3	.	.	3	.	4	.	.
c1ccc(N2CCN(c3nc4ccccc4n4nnnc34)CC2)cc1	12	8	0	51*	-47	59*	38*	38
CCN1/C(=C/C=C/c2oc3ccc(-c4ccccc4)cc3[n+]2CC)Oc2ccc(-c3ccccc3)cc21	-3	-434	.	27	9	-29	.	.
Clc1cccc(Cl)c1C1Nc2cccc3cccc(c23)N1	13	.	.	16	.	14	.	.
O=C1SC(SCc2ccccc2)=N/C1=C\c1ccc(C(=O)O)cc1	0	39	-3	4	-4	3	.	.
CCOC(=O)c1cc2c(=O)n3ccccc3nc2n(Cc2ccco2)c1=NC(=O)c1ccc(OC)cc1OC	19	6	0	49*	-26	52*	11	12
COc1ccc(C(=O)NC(=S)Nc2cccnc2)cc1[N+](=O)[O-]	1	13	-4	27	-24	42*	22	19
COc1ccc(S(=O)(=O)NC(C)C)cc1C(=O)N1CCOCC1	4	0	0	7	-1	9	.	.
Fc1ccc(C2=CC(c3ccc(Br)o3)n3ncnc3N2)cc1 (configuration not stated)	163*	23	-4	180*	17	+	125*	156*
COc1ccc(-n2nc3c(c2NC(=O)C2CC(=O)N(c4ccccc4)C2)CS(=O)(=O)C3)cc1 (configuration not stated)	-6	.	.	4	.	8	.	.
O=C(c1ccccc1)c1ccc(O)cc1O	79*	7	1	134*	-39	154*	123*	137*
O=C(NC(=S)Nc1cccc(S(=O)(=O)NC2=NCCC2)c1)c1cc(-c2ccco2)nc2ccccc12	21	65*	.	44*	-47	54*	39*	42*
O=C(O)c1cc(-c2cc(C(=O)O)c3ccccc3n2)nc2ccccc12	-4	.	.	4	.	8	.	.
CC[C@@]1(O)C(=O)OCc2c1cc1n(c2=O)Cc2cc3c(N)cccc3nc2-1	-3	33	.	7	-95	16	.	.
CC1(C)CC(=O)C2=C(C1)OC(N)=C(C#N)C2c1cc2c(cc1[N+](=O)[O-])OCO2 (configuration not stated)	141*	25	-6	186*	-49	+	108*	132*
Cc1cccc(Cn2c(C(C)O)nc3ccccc32)c1 (configuration not stated)	-3	-25	-1	5	-27	-6	.	.
O=C1NC(=S)SC1=C1CCCC1	-7	31	-3	12	-5	44*	26	60*
COc1ccccc1-n1c(SCC(=O)N2CCOCC2)nc2ccccc2c1=O	4	.	.	5	.	-3	.	.
Cc1cc2ccccc2n1CCNC(=O)C1CCCC1	17	-7	-2	27	-19	24	.	.
CC1CCN(Cc2c(O)ccc3c2O/C(=C\c2ccco2)C3=O)CC1	68*	56*	2	123*	-12	149*	119*	140*
N#C/C(=C/c1ccco1)C(N)=S	17	-6	.	35*	-12	58*	17	25
SMILES	GLD-1 RNA inh	Mcl1 Noxa PPI	Mcl-1 Bim block	BCLXL inh	Mcl1-Bid inh	MCL1-BIM inh	BCLXL inh confirm	MCL1 inh confirm
COc1ccc(-c2cc3c(=O)n(CC(=O)Nc4ccc(Cl)cc4)nc(C)n3n2)cc1	5	.	.	5	.	-1	.	.
Nc1c(C(=O)C2CC2)sc2nc(-c3cccs3)cc(C(F)(F)F)c12	-36	-32	-5	11	-23	72*	13	-17
CCCOP(=O)(c1ccc(N(C)C)cc1)C(Nc1ccccc1)c1ccc(C)cc1 (configuration not stated)	7	-4	.	2	-10	44*	-6	-9
CC(C)(C)c1ccc(C(=O)Nc2cccc3c(=O)[nH][nH]c(=O)c23)cc1	46*	4	-1	29	-42	43*	42*	47*
O=c1cc(-c2ccc(O)cc2)oc2c1ccc1ccccc12	1	.	.	-6	.	-28	.	.
O=C1c2ccccc2-c2c1cccc2C(=O)N1CCN(C(=O)c2ccco2)CC1	2	17	-3	8	-16	2	.	.
CCN(CC)c1ccc(NC(=O)C2CC3CCC2C3)cc1 (configuration not stated)	-4	67*	0	1	9	7	.	.
CC(=O)Nc1ccc(Nc2c3c4c(cccc4n(C)c2=O)C(=O)c2ccccc2-3)cc1	169*	23	-2	+	3	+	181*	+
CCOc1ccc(CCNC(=O)COC(=O)c2ccc3c(c2)OCCO3)cc1OCC	0	.	.	-2	.	-4	.	.
COc1ccc(NC(=O)COc2cccc(C(F)(F)F)c2)cn1	61*	.	.	71*	.	70*	82*	92*
O=[N+]([O-])c1ccc(N/N=C/c2cccc(O)c2O)c(S(=O)(=O)N2CCOCC2)c1	-1	27	0	2	4	14	.	.
COc1ccc(NS(=O)(=O)c2ccc(NC(=S)NC(=O)c3cccc(F)c3)cc2)nn1	-4	16	-3	10	-52	42*	21	11
O=C(/C=C/c1ccco1)N(c1ccccn1)c1ccccn1	10	62*	3	24	-66	56*	22	53*
O=C1SC(SCc2ccccc2)=N/C1=C\c1ccco1	6	23	-1	20	-24	43*	8	16
O=c1nc(/C=C/c2ccc(-c3ccc(F)cc3)o2)cc(C(F)(F)F)[nH]1	-11	14	13	11	-17	44*	40*	22
COc1cccc(CNC(=O)COC(=O)/C(C#N)=C/c2ccc(N(C)C)cc2)c1	123*	.	.	117*	.	136*	89*	116*
O=C(CN1C(=O)/C(=C/c2ccco2)SC1=S)Nc1ccc(C(=O)O)c(O)c1	4	.	.	28	.	73*	30	48*
NC1=C([N+](=O)[O-])C(c2ccc(F)cc2)C2=C(CCCC2=O)O1 (configuration not stated)	-3	-8	-1	-11	-30	-6	.	.
